Assay results from ChEMBL document CHEMBL3988442, “University of Dundee, Small-Polar-MMV Screening Library” (2021).
For part of these data: Entries with a potency or affinity are not part of this list.

Tests used:
Parameters in all cases: scale not given: direction of the effect not stated beside the values
[1] = target: Protein translocase subunit SecA (Escherichia coli (strain K12)) (UniProt P10408); assay: Assay to Identify E. coli SecA ATPase Inhibitors; assay type: functional; details: 30 µM
Sequence of Protein translocase subunit SecA (Escherichia coli (strain K12)) (P10408 whole entry): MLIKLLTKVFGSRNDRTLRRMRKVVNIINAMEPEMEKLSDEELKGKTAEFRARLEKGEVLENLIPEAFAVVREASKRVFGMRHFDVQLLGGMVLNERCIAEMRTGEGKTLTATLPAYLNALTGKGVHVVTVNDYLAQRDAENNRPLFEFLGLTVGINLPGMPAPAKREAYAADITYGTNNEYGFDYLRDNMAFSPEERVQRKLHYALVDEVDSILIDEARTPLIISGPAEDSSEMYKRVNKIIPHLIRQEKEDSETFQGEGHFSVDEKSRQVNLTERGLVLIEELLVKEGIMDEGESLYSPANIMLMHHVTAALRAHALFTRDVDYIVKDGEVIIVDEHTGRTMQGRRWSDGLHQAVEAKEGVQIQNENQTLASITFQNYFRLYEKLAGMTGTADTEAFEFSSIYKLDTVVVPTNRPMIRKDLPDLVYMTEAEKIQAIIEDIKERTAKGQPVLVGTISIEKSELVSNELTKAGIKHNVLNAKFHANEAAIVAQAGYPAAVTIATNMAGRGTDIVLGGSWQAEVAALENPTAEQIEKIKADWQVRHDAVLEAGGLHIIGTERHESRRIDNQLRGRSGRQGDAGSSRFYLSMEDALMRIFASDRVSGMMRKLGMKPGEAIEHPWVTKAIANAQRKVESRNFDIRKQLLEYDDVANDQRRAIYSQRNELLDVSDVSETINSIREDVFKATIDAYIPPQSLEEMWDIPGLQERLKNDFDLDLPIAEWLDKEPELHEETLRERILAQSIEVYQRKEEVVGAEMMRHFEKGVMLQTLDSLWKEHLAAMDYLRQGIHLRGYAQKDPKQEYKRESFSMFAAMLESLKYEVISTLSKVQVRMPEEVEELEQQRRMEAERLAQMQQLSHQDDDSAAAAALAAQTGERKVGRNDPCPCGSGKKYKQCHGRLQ

[2] = target: T1, Ubiquitin-activating enzyme e1, putative (Leishmania donovani (strain BPK282A1)) (UniProt E9BSI1); assay: Leishmania donovani Ubiquitin Activating Enzyme (LdE1); assay type: functional; details: 30 µM
T1 sequence (whole entry): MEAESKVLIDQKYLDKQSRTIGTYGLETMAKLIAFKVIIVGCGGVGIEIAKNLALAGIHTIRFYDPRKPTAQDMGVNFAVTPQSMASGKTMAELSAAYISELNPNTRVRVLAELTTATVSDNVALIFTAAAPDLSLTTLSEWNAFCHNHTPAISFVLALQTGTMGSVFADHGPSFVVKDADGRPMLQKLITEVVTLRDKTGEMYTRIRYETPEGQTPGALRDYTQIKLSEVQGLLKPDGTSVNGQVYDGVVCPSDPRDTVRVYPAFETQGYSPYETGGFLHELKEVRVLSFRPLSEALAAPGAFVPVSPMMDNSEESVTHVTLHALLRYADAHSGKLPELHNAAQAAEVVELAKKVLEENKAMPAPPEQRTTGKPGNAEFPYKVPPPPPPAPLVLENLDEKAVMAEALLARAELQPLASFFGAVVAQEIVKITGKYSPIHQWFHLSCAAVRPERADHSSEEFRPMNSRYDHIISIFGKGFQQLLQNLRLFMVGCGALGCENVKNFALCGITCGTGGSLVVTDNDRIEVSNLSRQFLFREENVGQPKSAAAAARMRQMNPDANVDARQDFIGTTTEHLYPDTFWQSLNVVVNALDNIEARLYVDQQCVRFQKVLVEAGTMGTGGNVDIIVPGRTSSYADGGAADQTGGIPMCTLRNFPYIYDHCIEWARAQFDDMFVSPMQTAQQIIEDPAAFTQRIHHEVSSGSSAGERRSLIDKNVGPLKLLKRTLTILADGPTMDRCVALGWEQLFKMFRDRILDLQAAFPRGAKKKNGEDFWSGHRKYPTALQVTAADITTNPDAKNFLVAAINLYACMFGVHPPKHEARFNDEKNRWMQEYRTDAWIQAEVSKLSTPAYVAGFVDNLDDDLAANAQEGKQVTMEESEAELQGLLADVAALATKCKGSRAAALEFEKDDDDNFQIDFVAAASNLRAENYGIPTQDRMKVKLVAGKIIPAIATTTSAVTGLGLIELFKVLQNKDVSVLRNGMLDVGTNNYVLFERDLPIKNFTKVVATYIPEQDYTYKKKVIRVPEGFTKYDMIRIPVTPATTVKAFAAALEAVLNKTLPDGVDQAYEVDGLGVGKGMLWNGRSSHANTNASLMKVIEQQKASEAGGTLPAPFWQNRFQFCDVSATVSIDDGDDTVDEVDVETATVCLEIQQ

[3] = target: AMP-activated protein kinase, AMPK (Homo sapiens) (UniProt P54646+O43741+P54619+Q9UGJ0+Q9Y478+Q13131+Q9UGI9); assay: AMP-dependent Kinase enzyme assay. An in vitro enzyme assay that detects ADP turnover that is directly proportional to AMPK activity. This uses naive AMPK that is activated during the assay with MK-8722; assay type: functional; details: 30 µM
[4] = target: Sialic acid-binding Ig-like lectin 9 (Homo sapiens) (UniProt Q9Y336); assay: Hs-Siglec9 ALPHAscreen SOP 20170721; details: 10 µM
Sequence of Sialic acid-binding Ig-like lectin 9 (Homo sapiens) (Q9Y336 whole entry): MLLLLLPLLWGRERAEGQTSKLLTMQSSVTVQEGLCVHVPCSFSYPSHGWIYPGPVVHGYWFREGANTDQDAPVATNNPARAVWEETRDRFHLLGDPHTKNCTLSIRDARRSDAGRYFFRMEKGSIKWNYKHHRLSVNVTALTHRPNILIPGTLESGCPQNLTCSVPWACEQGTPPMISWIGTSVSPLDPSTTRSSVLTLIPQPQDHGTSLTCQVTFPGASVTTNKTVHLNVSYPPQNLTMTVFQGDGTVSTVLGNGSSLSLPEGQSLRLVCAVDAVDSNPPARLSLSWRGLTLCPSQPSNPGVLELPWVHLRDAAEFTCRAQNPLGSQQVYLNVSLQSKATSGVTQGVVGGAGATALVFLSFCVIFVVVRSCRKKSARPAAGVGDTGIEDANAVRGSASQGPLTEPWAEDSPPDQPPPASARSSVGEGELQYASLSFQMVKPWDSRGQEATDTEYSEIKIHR

Trypanosoma cruzi = assay: Trypanosoma cruzi phosphomannomutase and mannose-1-phosphate guanylyltransferase assay; assay type: functional; details: 10 µM
[5] = target: T2, Arginase-2, mitochondrial (Homo sapiens) (UniProt P78540); assay: in vitro enzyme assay to detect the production of urea directly proportional to the activity of Arginase II; assay type: functional; details: 33.3 µM; further: in the data most compounds retested in dose-response had high values
T2 sequence (whole entry): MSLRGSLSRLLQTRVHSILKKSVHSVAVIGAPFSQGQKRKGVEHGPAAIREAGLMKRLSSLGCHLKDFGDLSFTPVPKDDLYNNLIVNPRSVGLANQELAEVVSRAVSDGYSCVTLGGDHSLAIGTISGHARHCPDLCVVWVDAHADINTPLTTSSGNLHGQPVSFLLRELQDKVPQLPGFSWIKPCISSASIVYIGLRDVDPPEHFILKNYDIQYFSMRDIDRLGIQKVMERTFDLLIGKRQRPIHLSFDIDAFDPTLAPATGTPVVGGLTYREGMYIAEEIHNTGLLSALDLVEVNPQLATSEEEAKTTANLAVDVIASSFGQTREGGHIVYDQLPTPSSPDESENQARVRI

[6] = target: T3, Proteasome subunit beta (Trypanosoma cruzi) (UniProt O96673); assay: Trypanosoma cruzi proteasome chymotrypsin-like activity (TcProtChymo) assay.; further: in the data most compounds retested in dose-response had high values; assay type: functional; details: 9.37 µM
T3 sequence (whole entry): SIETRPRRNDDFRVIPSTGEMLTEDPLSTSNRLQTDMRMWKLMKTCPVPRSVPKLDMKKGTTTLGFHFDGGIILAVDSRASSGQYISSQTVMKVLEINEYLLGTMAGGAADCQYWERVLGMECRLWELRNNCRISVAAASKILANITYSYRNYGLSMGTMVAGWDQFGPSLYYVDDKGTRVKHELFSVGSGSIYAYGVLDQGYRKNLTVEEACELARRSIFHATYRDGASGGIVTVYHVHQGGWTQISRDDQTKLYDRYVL

Homo sapiens = species: Homo sapiens; assay: To identify inhibition of the IFN signalling (Jak-Stat) pathway via expression of an eGFP reporter gene under the control of an IFN-stimulated response element (ISRE) containing MxA promoter.; assay type: functional; details: 30 µM
[7] = target: T4, Tyrosyl-tRNA synthetase, putative (Trypanosoma cruzi (strain CL Brener)) (UniProt Q4DSP6); assay: Trypanosoma cruzi tyrosyl tRNA synthetase (TcYRS) _High Tyrosine SOP; assay type: functional; details: 30 µM; further: in the data most compounds retested in dose-response had high values
T4 sequence (whole entry): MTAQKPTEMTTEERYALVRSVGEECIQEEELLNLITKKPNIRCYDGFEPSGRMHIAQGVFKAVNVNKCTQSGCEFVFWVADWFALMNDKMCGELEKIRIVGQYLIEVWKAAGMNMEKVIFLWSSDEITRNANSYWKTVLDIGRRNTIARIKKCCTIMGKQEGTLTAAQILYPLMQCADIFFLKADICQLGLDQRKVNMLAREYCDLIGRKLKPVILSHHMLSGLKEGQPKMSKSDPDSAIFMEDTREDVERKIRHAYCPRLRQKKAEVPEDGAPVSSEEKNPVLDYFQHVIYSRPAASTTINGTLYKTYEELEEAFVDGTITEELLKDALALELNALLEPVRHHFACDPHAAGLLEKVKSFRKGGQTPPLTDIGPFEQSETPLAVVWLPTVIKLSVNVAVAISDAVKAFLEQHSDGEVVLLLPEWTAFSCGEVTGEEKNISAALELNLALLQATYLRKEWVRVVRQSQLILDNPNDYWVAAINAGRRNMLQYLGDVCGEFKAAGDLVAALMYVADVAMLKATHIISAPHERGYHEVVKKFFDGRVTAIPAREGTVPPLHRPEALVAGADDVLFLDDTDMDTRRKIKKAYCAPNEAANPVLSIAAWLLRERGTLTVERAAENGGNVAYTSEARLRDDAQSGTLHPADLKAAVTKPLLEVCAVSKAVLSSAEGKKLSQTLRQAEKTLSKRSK

[8] = target: T4, Tyrosyl-tRNA synthetase, putative (Trypanosoma cruzi (strain CL Brener)); assay: Trypanosoma cruzi tyrosyl tRNA synthetase (TcYRS) SOP; assay type: functional; details: 30 µM
[9] = target: Chromo domain-containing protein 1 (Saccharomyces cerevisiae (strain ATCC 204508 / S288c) (Baker's yeast)) (UniProt P32657); assay: ScCHD-1 Enzyme Inhibition Assay; assay type: functional; details: 30 µM; further: in the data most compounds retested in dose-response had high values
Sequence of Chromo domain-containing protein 1 (Saccharomyces cerevisiae (strain ATCC 204508 / S288c) (Baker's yeast)) (P32657 whole entry, the tested form may be a part): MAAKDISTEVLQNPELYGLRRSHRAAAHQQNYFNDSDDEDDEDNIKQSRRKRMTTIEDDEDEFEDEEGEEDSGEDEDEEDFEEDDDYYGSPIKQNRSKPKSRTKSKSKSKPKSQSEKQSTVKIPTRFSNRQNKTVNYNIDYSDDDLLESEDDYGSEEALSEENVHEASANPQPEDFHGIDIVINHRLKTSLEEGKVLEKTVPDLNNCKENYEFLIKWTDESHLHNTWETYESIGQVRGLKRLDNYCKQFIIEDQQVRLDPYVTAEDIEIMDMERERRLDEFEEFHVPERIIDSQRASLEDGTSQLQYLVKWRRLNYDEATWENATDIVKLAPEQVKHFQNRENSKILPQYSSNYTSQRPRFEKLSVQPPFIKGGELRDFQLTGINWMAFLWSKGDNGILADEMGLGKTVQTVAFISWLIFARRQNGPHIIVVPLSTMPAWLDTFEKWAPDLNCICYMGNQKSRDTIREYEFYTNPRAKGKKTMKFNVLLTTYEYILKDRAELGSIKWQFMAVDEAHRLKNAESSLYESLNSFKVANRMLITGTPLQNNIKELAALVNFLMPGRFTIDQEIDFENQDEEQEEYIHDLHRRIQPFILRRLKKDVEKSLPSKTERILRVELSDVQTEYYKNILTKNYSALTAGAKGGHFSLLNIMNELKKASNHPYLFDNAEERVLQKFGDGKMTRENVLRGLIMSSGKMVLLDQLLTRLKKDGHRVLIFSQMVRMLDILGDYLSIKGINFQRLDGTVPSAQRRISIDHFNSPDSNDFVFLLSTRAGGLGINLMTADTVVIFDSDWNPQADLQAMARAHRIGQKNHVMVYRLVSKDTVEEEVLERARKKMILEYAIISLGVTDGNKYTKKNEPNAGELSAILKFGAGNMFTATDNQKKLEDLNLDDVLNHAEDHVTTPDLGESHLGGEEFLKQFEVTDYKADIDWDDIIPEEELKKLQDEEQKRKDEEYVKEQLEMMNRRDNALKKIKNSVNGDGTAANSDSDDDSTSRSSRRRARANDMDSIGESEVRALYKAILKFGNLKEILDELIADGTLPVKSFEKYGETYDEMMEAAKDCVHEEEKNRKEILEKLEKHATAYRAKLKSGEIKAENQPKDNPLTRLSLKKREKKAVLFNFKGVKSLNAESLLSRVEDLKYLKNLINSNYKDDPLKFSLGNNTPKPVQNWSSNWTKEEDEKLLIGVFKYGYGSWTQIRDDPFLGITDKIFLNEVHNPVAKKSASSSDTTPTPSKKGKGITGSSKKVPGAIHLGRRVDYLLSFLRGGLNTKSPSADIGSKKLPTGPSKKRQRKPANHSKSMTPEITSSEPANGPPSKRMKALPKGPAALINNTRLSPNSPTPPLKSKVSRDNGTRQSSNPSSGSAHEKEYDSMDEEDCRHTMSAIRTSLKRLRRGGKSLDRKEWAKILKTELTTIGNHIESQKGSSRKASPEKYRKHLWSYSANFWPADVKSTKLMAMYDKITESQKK

SMILES	Percent Effect [1] [%]	Percent Effect [2] [%]	Percent Effect [3] [%]	Percent Effect [4] [%]	Percent Effect (Trypanosoma cruzi) [%]	Percent Effect [5] [%]	Percent Effect [6] [%]	Percent Effect (Homo sapiens) [%]	Percent Effect [7] [%]	Percent Effect [8] [%]	Percent Effect [9] [%]
CCN1CCN(S(=O)(=O)c2ncn(C)c2Cl)CC1	-6.34	6.94	-0.0263	3.04	-3.79	1.77	21.4	6.76	1.05	10.3	-1.92
CS(=O)(=O)c1ccc(CNC(=O)N2CCC(c3ccccc3)CC2)cc1	-1.75	7.59	0.598	-2.13	-5.76	3.42	5	8.31	-3.45	1.27	-6.29
CC(C)NC(=O)N1CCC(n2ccc(C(F)(F)F)n2)CC1	-6.7	5.48	-3.52	-4.66	-2.74	-0.909	5.32	-13.8	0	7.5	-2.82
CC(C)c1nc2n(n1)CC(NCc1ccncc1)CC2 (stereo unspecified)	-3.2	5.26	-3.06	-0.0553	2.63	-5.92	4.12	3.22	2.13	5.2	-1.54
CCOC(=O)c1sc2ccsc2c1CNC(=O)C(C)(C)C#N	-2.65	0	8.08	1.84	1.76	-5.73	-5.57	13.9	5.94	11	14.5
O=c1cc2c(nn1CN1CCN(c3cccc(Cl)c3)CC1)CCC2	-3.06	6.67	0.948	5.21	0.589	-6.87	19	4.05	6.35	12.8	-2.65
Cc1noc([C@H]2C[C@@H]3CCN(C(=O)C4CCOCC4)C[C@H]3O2)n1	-3.88	0	7.28	1.95	-3.81	8.6	17	-2.45	1.08	5.13	3.17
Cc1nc(-c2ccsc2)ccc1C(=O)NCCC(=O)N1CCCC1	-5.91	13.2	-2.05	5.21	6.2	1.15	3.34	-2.2	-1.47	9.76	-11.3
Cc1ccoc1C(=O)N1CC[C@H]2OCC[C@@]2(COCc2ccncc2)C1	-0.155	15.6	3.21	3.48	2.07	7.1	17.2	23.7	7.41	16.7	-9.72
O=C(N[C@@H]1CN(c2ncccn2)[C@@H]2CCCO[C@@H]21)c1cnccn1	-3.44	2.67	2.76	2.22	0.772	-38.9	9.91	-16.7	6.25	20	-7.55
CCS(=O)(=O)CCN1CCCC1c1noc(C2CC2)n1 (stereo unspecified)	-0.786	20.2	-7.83	-3.74	-4.44	0	6.63	38.5	-0.493	-34.2	-7.2
Cc1noc([C@@]23CCO[C@@H]2CCN(C(=O)C2CCOCC2)C3)n1	-0.432	10.7	2.61	-3.48	-1.54	-51.8	13.2	-1.95	7.29	20	-7.84
O=C(NCc1nnc2n1CCCC2)N1CCc2ccccc2C1	-3.86	11.4	-3.15	2.59	-4	4.09	4.63	4.93	1.04	12.7	-7.99
COC(=O)C(c1cc(F)ccc1F)N(C)C(=O)c1ccnc(C)n1 (stereo unspecified)	-4.44	-46.8	8.88	3.63	-2.77	0.645	1.72	18.2	7.29	15.2	-3.25
COc1cc(C(=O)N(Cc2ccco2)C2CC2)cc2c1OCCO2	-0.29	-2.63	8.94	6.17	-1.46	-5.92	6.81	6.99	2.13	2.6	0.909
CC(=O)N1CCCN(C(=O)c2csc(-c3ccc(C)cc3C)n2)CC1	-4.67	18.9	-3.68	14.8	7.15	-7.58	5.39	30	5.94	23.2	-6.02
O=C1N(CCCc2ccccc2)CCCC1(O)CNCc1ccccc1 (stereo unspecified)	-3.24	2.7	-10.2	31.6	4.4	-0.248	8.5	-7.46	8.6	18.5	-3.9
Cc1noc(C)c1-c1cccc(CC2CCN(C(=O)CCC(=O)O)C2)n1 (stereo unspecified)	-2.58	6.76	5.24	4.95	3.16	0.696	3.28	-7.92	1.07	3.9	-9.71
COc1ccccc1NC(=O)NCC(O)(c1ccccc1)C1CC1 (stereo unspecified)	-6.75	11	-22.1	33.1	7.05	7.27	12.9	7.23	0	10	-6.95
Cc1cc(C[C@@H]2COC[C@H]2NCc2ccccc2C(F)(F)F)on1	-5.6	4.05	-0.353	6.23	1.58	0.232	14	5.54	3.23	11.7	-18.2
O=C1N(Cc2cccc(F)c2F)CCCC1(O)CNC1CCCC1 (stereo unspecified)	-6.14	16	-3.79	22.4	5.55	7.29	4.36	4.41	3.83	6.17	97.3
